In the library only some 1.6% were active in any assay of this set; here they are far more common.
MLLE-PAM2 inh: blocks PAM2 peptide binding to the PABP1 MLLE domain; GST-MLLE / FITC-PAM2 fluorescence polarization; inhibition, % at 20 µM; 360,000 tested, 0.36% active; AID 588489; in the data active = inhibition above about 35%, passing the limit was not always enough
PABP FP inh: PABP-poly(A) binding inhibition; 290,000 tested, 1% active; PABP-poly(A) RNA binding, fluorescence polarization; inhibition, % at 35 µM; P11940;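 note: calls also rest on retests at 20 µM and on dose response follow-up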
PERK inhibitor: human PERK inhibition, primary cell-based screen; CHO PERK-DD fusion, SEAP luminescence translation reporter; inhibition, % at 5.6 µM; 220,000 tested, 0.17% active; AID 1416;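 active = inhibition above the mean inhibition of all tested compounds plus 3 SD, set separately per screening campaign, cut at about 2.9% in these data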;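 note: PERK kinase domain activated by AP20187 dimerizer at 100 nM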
eIF4E-4G inh: inhibitors of eIF4E and eIF4G interaction in translation initiation; AID 782; TR-FRET eIF4E-eIF4GI(517-606) binding, 2 h; inhibition, % at 21.7 µM; P63073+Q04637; 220,000 tested, 0.37% active;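 active = inhibition above about 30%, limit read from the data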
Target sequence (P63073 whole entry, looked up): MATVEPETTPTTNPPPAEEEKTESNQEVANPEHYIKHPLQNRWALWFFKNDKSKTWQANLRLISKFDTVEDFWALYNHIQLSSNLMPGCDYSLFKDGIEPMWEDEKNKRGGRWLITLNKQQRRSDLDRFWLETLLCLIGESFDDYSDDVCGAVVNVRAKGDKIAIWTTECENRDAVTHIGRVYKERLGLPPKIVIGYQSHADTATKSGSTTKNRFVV
Target sequence (Q04637 whole entry, looked up): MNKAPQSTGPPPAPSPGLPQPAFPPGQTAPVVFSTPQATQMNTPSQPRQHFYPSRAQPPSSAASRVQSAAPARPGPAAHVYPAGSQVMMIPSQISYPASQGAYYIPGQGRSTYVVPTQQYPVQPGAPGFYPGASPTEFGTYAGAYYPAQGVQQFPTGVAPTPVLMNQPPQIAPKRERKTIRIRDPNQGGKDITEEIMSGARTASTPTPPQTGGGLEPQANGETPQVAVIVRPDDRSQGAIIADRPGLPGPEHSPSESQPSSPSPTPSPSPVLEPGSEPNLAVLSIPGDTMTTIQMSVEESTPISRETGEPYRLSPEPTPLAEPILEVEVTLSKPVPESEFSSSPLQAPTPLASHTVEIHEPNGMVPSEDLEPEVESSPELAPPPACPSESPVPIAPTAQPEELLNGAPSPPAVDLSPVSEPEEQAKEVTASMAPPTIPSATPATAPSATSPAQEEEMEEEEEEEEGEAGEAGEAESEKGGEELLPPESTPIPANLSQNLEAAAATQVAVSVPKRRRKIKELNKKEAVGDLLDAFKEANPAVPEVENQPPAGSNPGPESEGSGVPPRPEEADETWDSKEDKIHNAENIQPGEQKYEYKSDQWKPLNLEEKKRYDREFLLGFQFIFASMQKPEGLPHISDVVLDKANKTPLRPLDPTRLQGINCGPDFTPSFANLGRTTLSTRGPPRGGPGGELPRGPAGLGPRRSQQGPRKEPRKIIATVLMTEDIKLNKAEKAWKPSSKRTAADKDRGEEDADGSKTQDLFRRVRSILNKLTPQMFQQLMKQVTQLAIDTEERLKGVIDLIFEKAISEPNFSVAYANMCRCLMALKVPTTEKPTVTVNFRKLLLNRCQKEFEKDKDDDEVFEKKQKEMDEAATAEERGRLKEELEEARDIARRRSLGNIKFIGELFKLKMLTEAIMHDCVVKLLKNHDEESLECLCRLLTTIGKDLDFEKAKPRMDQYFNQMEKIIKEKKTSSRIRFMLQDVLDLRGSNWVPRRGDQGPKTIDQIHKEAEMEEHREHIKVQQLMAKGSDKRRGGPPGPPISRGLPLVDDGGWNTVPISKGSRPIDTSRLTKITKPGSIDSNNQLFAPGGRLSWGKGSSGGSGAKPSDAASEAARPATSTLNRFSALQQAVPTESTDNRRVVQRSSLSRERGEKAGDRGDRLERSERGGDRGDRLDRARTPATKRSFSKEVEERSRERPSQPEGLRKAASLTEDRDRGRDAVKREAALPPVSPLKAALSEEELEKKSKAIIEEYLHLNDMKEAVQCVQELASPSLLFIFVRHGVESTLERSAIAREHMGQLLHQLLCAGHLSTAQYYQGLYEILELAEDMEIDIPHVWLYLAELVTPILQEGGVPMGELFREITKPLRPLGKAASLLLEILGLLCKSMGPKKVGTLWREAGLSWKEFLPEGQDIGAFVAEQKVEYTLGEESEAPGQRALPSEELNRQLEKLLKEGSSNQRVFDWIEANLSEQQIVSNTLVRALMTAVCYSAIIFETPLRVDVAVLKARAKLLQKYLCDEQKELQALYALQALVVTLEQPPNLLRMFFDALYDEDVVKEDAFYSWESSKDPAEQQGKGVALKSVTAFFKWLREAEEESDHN
eIF4H FP inh: inhibitors of RNA binding by human eIF4H; inhibition, % at 35 µM; 290,000 tested, 0.94% active; eIF4H fluorescence polarization binding assay; Q15056;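 note: calls also rest on retests at 20 µM and on dose response follow-up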
Numbers stand for hits; ! = repeats disagree; [ ] = another dose, or the depositor's remark. Unless noted, the rule behind the calls is not given here.

Screening CN(C)c1ccc(/C=C2/C(=O)NC(=O)N(Cc3ccco3)C2=O)cc1 returned MLLE-PAM2 inh inactive, PABP FP inh inactive, PERK inhibitor inactive, eIF4E-4G inh inactive and eIF4H FP inh inconclusive.
`CN1CCC2(CC1)C(C#N)=C(N)NC(S)=C2C#N` gave MLLE-PAM2 inh inactive, PABP FP inh active, PERK inhibitor inactive, eIF4E-4G inh inactive and eIF4H FP inh 55!.
CN(C)c1ccc(/C=C2\C(=O)NC(=O)N(CCc3ccc(F)cc3)C2=O)cc1 was read as MLLE-PAM2 inh inactive, PABP FP inh 50, PERK inhibitor inactive, eIF4E-4G inh inactive and eIF4H FP inh 111.
`O=C1NC(=O)N(CCc2ccc(F)cc2)C(=O)/C1=C/c1ccco1` gave MLLE-PAM2 inh inactive, PABP FP inh inactive, PERK inhibitor inactive, eIF4E-4G inh inactive and eIF4H FP inh inactive.
CCC(=O)C(CCN1CCOCC1)(c1ccccc1)c1ccccc1 was read as MLLE-PAM2 inh inactive.
Screening Cc1cc(/C=C2\C(=O)NC(=O)N(c3ccc(Cl)cc3)C2=O)c(C)n1-c1cccc(C(=O)O)c1 returned MLLE-PAM2 inh inactive, PABP FP inh 42 and eIF4H FP inh inconclusive.
O=C1NC(=O)N(CCc2ccc(F)cc2)C(=O)/C1=C/c1cccs1 was read as MLLE-PAM2 inh inactive, PABP FP inh inactive, PERK inhibitor inactive, eIF4E-4G inh inactive and eIF4H FP inh inactive.
For C=CCN1C(=O)/C(=C/c2cccs2)C(=O)NC1=S the results were MLLE-PAM2 inh inactive, PABP FP inh 15, PERK inhibitor inactive, eIF4E-4G inh inactive and eIF4H FP inh inactive.
`CC[n+]1c(-c2ccccc2)c2cc(N)ccc2c2ccc(N)cc21` gave MLLE-PAM2 inh 79.
Screening O=C1CC(=O)N(c2cccc(C(F)(F)F)c2)C(=O)N1 returned MLLE-PAM2 inh inactive, PABP FP inh inactive and eIF4H FP inh inactive.
Screening CC12CC[C@H]3[C@@H](CCC4(O)C[C@H](O)CCC34/C=N/NC(=O)c3ccccc3O)C1(O)CCC2C1=CC(=O)OC1 (stereo partly specified) returned MLLE-PAM2 inh inactive, PABP FP inh inactive, PERK inhibitor 3.1, eIF4E-4G inh inactive and eIF4H FP inh inactive.
For Nc1nnc(P(c2ccccc2)c2ccccc2)s1 the results were MLLE-PAM2 inh inactive, PABP FP inh inactive, PERK inhibitor inactive, eIF4E-4G inh inactive and eIF4H FP inh inactive.
`Cc1ccccc1NC1=NCC(C)S1` (stereo unspecified) gave MLLE-PAM2 inh inactive, PABP FP inh inactive, PERK inhibitor inactive, eIF4E-4G inh inactive and eIF4H FP inh inactive.
Screening CCCCn1c(O)c(C(CC)=NC(C)c2ccccc2)c(=O)[nH]c1=O (stereo unspecified) returned MLLE-PAM2 inh inactive, PABP FP inh inactive, PERK inhibitor inactive, eIF4E-4G inh inactive and eIF4H FP inh inactive.
Screening CCCCn1c(O)c(C(C)=NC(C)c2ccccc2)c(=O)[nH]c1=O (stereo unspecified) returned MLLE-PAM2 inh inactive, PABP FP inh 59, PERK inhibitor inactive, eIF4E-4G inh inactive and eIF4H FP inh active.
For O=C1/C(=C\c2cc3c(cc2Br)OCO3)N2CCC1CC2 the results were MLLE-PAM2 inh inactive, PABP FP inh 5.0, PERK inhibitor inactive, eIF4E-4G inh inactive and eIF4H FP inh 70.
Cc1ccc(/C=C2/C(=O)NC(=O)N(CCc3ccc(F)cc3)C2=O)o1 was read as MLLE-PAM2 inh inactive, PABP FP inh 12, PERK inhibitor inactive, eIF4E-4G inh inactive and eIF4H FP inh inconclusive.
COCc1c(CN)cnc(C)c1N was read as MLLE-PAM2 inh inactive, PABP FP inh inactive, PERK inhibitor inactive, eIF4E-4G inh inactive and eIF4H FP inh inactive.
NCCc1ccc(S(N)(=O)=O)cc1 was read as MLLE-PAM2 inh inactive, PABP FP inh 79, PERK inhibitor inactive, eIF4E-4G inh inactive and eIF4H FP inh active.
`CC(=O)Nc1ccccc1OP1(=O)COc2ccccc2OC1` gave MLLE-PAM2 inh inactive, PABP FP inh inactive, PERK inhibitor inactive, eIF4E-4G inh inactive and eIF4H FP inh inactive.
`c1ccc(P(c2ccccn2)c2ccccn2)cc1` gave MLLE-PAM2 inh 44, PABP FP inh inactive, PERK inhibitor inactive, eIF4E-4G inh inactive and eIF4H FP inh inactive.
For O=C1CC(=O)N(c2cccc(Br)c2)C(=O)N1 the results were MLLE-PAM2 inh inactive, PABP FP inh 41 and eIF4H FP inh inactive.
O=C(Cc1ccccc1)OCn1nnc2ccccc2c1=O was read as MLLE-PAM2 inh inactive, PABP FP inh inactive, PERK inhibitor inactive, eIF4E-4G inh 59[fluorescence artefact?] and eIF4H FP inh inactive.
Screening O=C(O)CCn1cc(C=C2C(=O)NC(=S)NC2=O)c(-c2ccccc2)n1 returned MLLE-PAM2 inh 42, PABP FP inh inactive, PERK inhibitor inactive, eIF4E-4G inh inactive and eIF4H FP inh inactive.
For O=C1NC(=S)N(Cc2ccco2)C(=O)/C1=C\c1cccs1 the results were PABP FP inh inactive, PERK inhibitor inactive, eIF4E-4G inh 70 and eIF4H FP inh inactive.
`COc1ccc(CC(=O)N2CCN(C)CC2)cc1OC` gave MLLE-PAM2 inh inactive, PABP FP inh inactive, PERK inhibitor inactive, eIF4E-4G inh inactive and eIF4H FP inh inactive.
Screening CN(C)c1ccc(C(=O)N/N=C/C23CC[C@@H](O)CC2(O)CC[C@@H]2[C@@H]3CCC3(C)C(C4=CC(=O)OC4)CCC23O)cc1 (stereo partly specified) returned MLLE-PAM2 inh inactive, PABP FP inh inactive, PERK inhibitor inactive, eIF4E-4G inh inactive and eIF4H FP inh inactive.
Screening CC12CC[C@H]3[C@@H](CCC4(O)C[C@H](O)CCC34/C=N/NC(=O)c3ccccc3F)C1(O)CCC2C1=CC(=O)OC1 (stereo partly specified) returned MLLE-PAM2 inh inactive, PABP FP inh inactive, PERK inhibitor inactive, eIF4E-4G inh inactive and eIF4H FP inh inactive.
`COc1ccc(CCN)cc1O` gave MLLE-PAM2 inh inactive.
Screening CC12CC[C@H]3[C@@H](CCC4(O)C[C@H](O)CCC34/C=N/NC(=O)c3ccc(O)cc3)C1(O)CCC2C1=CC(=O)OC1 (stereo partly specified) returned MLLE-PAM2 inh inactive, PABP FP inh inactive, PERK inhibitor 2.9, eIF4E-4G inh inactive and eIF4H FP inh inactive.
ClCCN(CCCl)c1ccc(C2=NCCc3ccccc32)cc1 was read as MLLE-PAM2 inh inactive.
Screening Nc1ccc2c3c(cccc13)CC2 returned MLLE-PAM2 inh inactive, PABP FP inh 36, PERK inhibitor inactive and eIF4H FP inh 70.
O=c1[nH]c(=O)n(-c2ccccc2)c(O)c1N=Nc1ccc(Br)cc1 was read as MLLE-PAM2 inh inactive, PABP FP inh inactive, PERK inhibitor inactive, eIF4E-4G inh inactive and eIF4H FP inh 2.1.
For CCc1ccc2nc(N3CCC(C(=O)N4CCC5(CC4)OCCO5)CC3)sc2c1 the results were MLLE-PAM2 inh inactive, PABP FP inh 82, PERK inhibitor inactive, eIF4E-4G inh inactive and eIF4H FP inh 2.3.
For NC(=S)c1cn(C2OC(CO)C(O)C2O)c2ncnc(N)c12 (stereo unspecified) the results were MLLE-PAM2 inh 43, PABP FP inh inactive, PERK inhibitor 3.1, eIF4E-4G inh inactive and eIF4H FP inh inactive.
`Nc1ncnc2c1ccn2[C@@H]1O[C@H](CO)[C@@H](O)[C@H]1O` gave MLLE-PAM2 inh inactive.
For NCCc1cc(O)c(O)cc1O the results were MLLE-PAM2 inh 47!.
